# Laboratory results reported in PubChem BioAssay (EPA / NIEHS).
# “And” between values parts separate entries of the source, which are not always exact repeats. Equal entries are not always repeated. The source holds several records for some structures; these can differ, active in one and inactive in another. The source made the active and inactive calls. The calls were made as follows: active = hit-call score of the fitted dose curve at least 0.9, where 1 is the maximum; inactive = score below 0.9.
# Experiment: BSK_LPS_PGE2: BioMAP Diversity Plus: LPS Assay for Prostaglandin E2 (PGE2) Biomarker Activity (AID 2283082)
# Settings: primary human HUVEC with PBMC; actives raise or lower the signal
# Procedure: BSK_LPS is a cell-based, multiplexed-readout assay that uses umbilical vein endothelium and peripheral blood mononuclear cells, a human vascular primary cell co-culture, with measurements taken at 24 hours after chemical dosing in a 96-well plate.BSK_LPS_PGE2 is an assay component measured in the BSK_LPS assay. It measures PGE2 antibody related to regulation of gene expression using ELISA technology.Data from the assay component BSK_LPS_PGE2 was analyzed into 1 assay endpoint. This assay endpoint, BSK_LPS_PGE2, was analyzed with bidirectional fitting relative to DMSO as the negative control and baseline of activity. Using a type of binding reporter, gain or loss-of-signal activity can be used to understand changes in the signaling as they relate to the gene PTGER2. Furthermore, this assay endpoint can be referred to as a primary readout, because this assay has produced multiple assay endpoints where this one serves a signaling function. To generalize the intended target to other relatable targets, this assay endpoint is annotated to the gpcr intended target family, where the subfamily is rhodopsin-like receptor.
# The levels of cell surface (or secreted, indicated by the prefix "s") biomarker endpoints were measured by ELISA. Overt cytotoxicity to cells in confluent adherent cultures (all systems other than the BT system) was assessed by measuring total protein levels using sulforhodamine B (SRB) staining in parallel cultures at the time of biomarker measurements, indicated as SRB endpoints. For proliferation assays for adherent cell types, individual cell types are cultured at sub-confluence and relative cell numbers quantified by SRB staining at time points optimized for each system (48 h: 3C and CASM3C systems; 72 h: BT and HDF3CGF systems; 96 h: SAg system). SRB was performed by staining cells with 0.1% SRB after fixation with 10% TCA and reading wells at 560 nm.Viability and proliferation of PBMC (T cells) was quantified by Alamar Blue reduction for the SAg and BT systems. For PBMC viability (referred to as PBMC Cytotoxicity within the assay endpoint names), cells were plated (75,000/well in a 96-well plate) and then chemical samples added for 1 h before addition of activators, SEB and TSST-1 (20 ng/mL final concentration each). Cells were incubated for 90 h. Then, Alamar Blue (20 uL/well) (Invitrogen, Cat DAL1100) was added for 6 h, and the plates were read with a fluorescence microplate reader at 546/580 nm (excitation/emission). For PBMC proliferation, cells were plated and activated as above but incubated for only 16 h prior to addition of Alamar Blue. Plates were read after 6 h.
Compound,outcome,AC50
CCCCCCCC(=O)O,inactive,–
O=C(OCCOCCOC(=O)c1ccccc1)c1ccccc1,inactive,–
C[C@@H]1C[C@H]2[C@@H]3CCC4=CC(=O)C=C[C@]4(C)[C@@]3(F)[C@@H](O)C[C@]2(C)[C@@]1(O)C(=O)COP(=O)(O)O,inactive,9.37 µM (active) and 3.63 µM (active)
N#C[C@@H]1CC(F)(F)CN1C(=O)CNC1CC2CCC(C1)N2c1ncccn1 (stereo not given in full),–,0.939 µM (active)
CN1CCC[C@H]1c1cccnc1,inactive,–
Nc1cccc2c(N)cccc12,–,12.9 µM (active)
Cc1cc(C)c(O)c(C)c1,–,2.97 µM (active)
CC[C@H](c1ccc(O)cc1)[C@@H](CC)c1ccc(O)cc1,–,38.1 µM (active)
CN1CCN(c2ccccc2/C=C2\SCCN(c3ccc(Cl)c(Cl)c3)C2=O)CC1,inactive,–
CCCCCCCCCCCCCC[N+](C)(C)C,inactive,–
CCCCC(CC)COC(=O)CCCCC(=O)OCC(CC)CCCC (stereo not given),inactive,–
CCCCCCC(=O)O,inactive,–
c1ccc2cc3c(ccc4ccccc43)cc2c1,inactive,–
CCCCCCCCCCCCN1CCCC1=O,inactive,–
OCCC(F)(F)C(F)(F)C(F)(F)C(F)(F)C(F)(F)C(F)(F)C(F)(F)C(F)(F)F,inactive,–
FC(F)(I)C(F)(F)C(F)(F)C(F)(F)C(F)(F)C(F)(F)I,inactive,7.63 µM (active) and 7.34 µM (active) and 7.24 µM (active)
CCCCCCCCC(=O)O,inactive,–
Cc1cc(CCN2CCN(c3nsc4ccccc34)CC2)cc2c1NC(=O)CC2(C)C,–,5.37 µM (active)
ClC1=C(Cl)C(Cl)(Cl)C(Cl)=C1Cl,–,11.6 µM (active)

Compound,outcome,AC50
COc1ccc([N+](=O)[O-])cc1N,inactive,–
Cc1oc(-c2ccccc2)nc1CCOc1ccc(C[C@H](Nc2ccccc2C(=O)c2ccccc2)C(=O)O)cc1,–,8.83 µM (active)
c1ccc2c(c1)ccc1ccccc12,inactive,–
O=[N+]([O-])c1ccc(O)cc1,inactive,–
CCN(CC)CCNc1ccc(CNC=O)c2sc3ccc(OC)cc3c(=O)c12,–,4.06 µM (active)
CC(C)(C)CC(C)(C)c1ccc(O)c(-n2nc3ccccc3n2)c1,inactive,–
CCOC(=O)CC(O)(CC(=O)OCC)C(=O)OCC,inactive,–
CCCOc1sc(C(=O)N2CCC(c3cc(CN)ccc3F)CC2)c(C)c1Br,–,12.5 µM (active)
CCCOC(=O)c1ccc(O)cc1,–,9.7 µM (active)
CCC(C)(C)C1CCC(O)CC1 (stereo not given),inactive,–
CCCCOCCO,inactive,–
CCCCCCCCCCCCc1ccccc1S(=O)(=O)O,inactive,–
CN(C)C=O,inactive,–
OC1CCCCC1,inactive,–
C#C[C@]1(O)CC[C@H]2[C@@H]3CCC4=CC(=O)CC[C@@H]4[C@H]3CC[C@@]21C,–,20 µM (active)
NC(=O)N(O)[C@@H]1C=C[C@H](Oc2cccc(Oc3ccc(F)cc3)c2)C1,–,8.49 µM (active)
O=C(O)c1ccccc1C(c1ccc(O)cc1)c1ccc(O)cc1,inactive,–
CC(C)CCCCCCOC(=O)CCCCC(=O)OCCCCCCC(C)C,inactive,–
O=C(O)Cc1cc(I)c(Oc2cc(I)c(O)c(I)c2)c(I)c1,–,15.1 µM (active)
